7 compounds from PubChem BioAssay (EPA / NIEHS) can be followed below.

Calls of active or inactive are those of the source. How the source made its calls: active means hit-call score of the fitted dose curve at least 0.9, where 1 is the maximum; inactive means score below 0.9.

The nature of assay [1]: ATG_CRE_CIS: Attagene CIS-FACTORIAL HepG2 Assay for human cAMP Responsive Element (CRE) binding protein 3 (AID 2282926). As to conditions: HepG2 CRE cis-reporter, Attagene multiplexed mRNA; actives raise or lower the signal. In short, it runs like this: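 Transfected HepG2 were treated for 24 hours, then RNA was extracted and reporter cDNA amplified with sequence-specific primers. Labelled fragments were separated by capillary electrophoresis, and the CRE signal was fitted bidirectionally with DMSO as baseline.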

For assay [2], the target named is CCAAT/enhancer-binding protein beta (Homo sapiens) (UniProt P17676). Description: ATG_C_EBP_CIS: Attagene CIS-FACTORIAL HepG2 Assay for human CCAAT/Enhancer Binding Protein (C/EBP) beta (AID 2282927). To be noted: HepG2 Attagene cis-factorial transcription factor reporter; actives raise or lower the signal. In short, it runs like this:
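HepG2 transiently transfected with multiplexed reporter units under cis-regulatory promoters reporting endogenous C/EBPb activity. After 24 h exposure, reporter mRNA assayed by RT-PCR, fluorescent labelling, HpaI digestion and capillary electrophoresis; bidirectional fitting versus DMSO.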

Assay [3] is described as follows: ATG_CMV_CIS: Attagene CIS-FACTORIAL HepG2 Assay for human CMV (Internal Marker) (AID 2282928).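 Further: endpoint acts as a background internal control marker rather than a target.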 As to conditions: HepG2 CMV promoter reporter, transcription factor profiling; actives raise or lower the signal. The gist of the method:
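Endogenous transcription factor activity read in HepG2 via transfected cis-promoter reporter units. After 24 h dosing, reporter mRNA measured by RT-PCR/capillary electrophoresis; gain or loss of signal fit relative to DMSO.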

Assay [4] in a line: ATG_DR4_LXR_CIS: Attagene CIS-FACTORIAL HepG2 Assay for human Liver X Receptor (LXR), DR4 submotif (AID 2282929). As to conditions: HepG2 Attagene DR4 cis-reporter, mRNA transcription; actives raise or lower the signal. In short, it runs like this:
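After transient transfection with multiplexed cis-promoter reporter units, HepG2 cells received test chemicals for 24 h. Reporter mRNA induction, detected by fluorescence after RT-PCR and capillary electrophoresis, was scored relative to DMSO.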

In assay [5] the target is Aryl hydrocarbon receptor (Homo sapiens) (UniProt P35869). Nature of the assay: ATG_Ahr_CIS: Attagene CIS-FACTORIAL HepG2 Assay for human Aryl Hydrocarbon Receptor (Ahr) (AID 2282930). As to conditions: HepG2 AhR cis-factorial reporter transcription; actives raise or lower the signal. The gist of the method: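 HepG2 cells transiently transfected with cis-element-driven multiplexed reporter units; endogenous AhR activity read as reporter mRNA 24 h after dosing, via RT-PCR, 6-FAM labelling, HpaI digestion and capillary electrophoresis. Bidirectional fit relative to DMSO.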
Sequence of Aryl hydrocarbon receptor (Homo sapiens) (P35869 whole entry, looked up): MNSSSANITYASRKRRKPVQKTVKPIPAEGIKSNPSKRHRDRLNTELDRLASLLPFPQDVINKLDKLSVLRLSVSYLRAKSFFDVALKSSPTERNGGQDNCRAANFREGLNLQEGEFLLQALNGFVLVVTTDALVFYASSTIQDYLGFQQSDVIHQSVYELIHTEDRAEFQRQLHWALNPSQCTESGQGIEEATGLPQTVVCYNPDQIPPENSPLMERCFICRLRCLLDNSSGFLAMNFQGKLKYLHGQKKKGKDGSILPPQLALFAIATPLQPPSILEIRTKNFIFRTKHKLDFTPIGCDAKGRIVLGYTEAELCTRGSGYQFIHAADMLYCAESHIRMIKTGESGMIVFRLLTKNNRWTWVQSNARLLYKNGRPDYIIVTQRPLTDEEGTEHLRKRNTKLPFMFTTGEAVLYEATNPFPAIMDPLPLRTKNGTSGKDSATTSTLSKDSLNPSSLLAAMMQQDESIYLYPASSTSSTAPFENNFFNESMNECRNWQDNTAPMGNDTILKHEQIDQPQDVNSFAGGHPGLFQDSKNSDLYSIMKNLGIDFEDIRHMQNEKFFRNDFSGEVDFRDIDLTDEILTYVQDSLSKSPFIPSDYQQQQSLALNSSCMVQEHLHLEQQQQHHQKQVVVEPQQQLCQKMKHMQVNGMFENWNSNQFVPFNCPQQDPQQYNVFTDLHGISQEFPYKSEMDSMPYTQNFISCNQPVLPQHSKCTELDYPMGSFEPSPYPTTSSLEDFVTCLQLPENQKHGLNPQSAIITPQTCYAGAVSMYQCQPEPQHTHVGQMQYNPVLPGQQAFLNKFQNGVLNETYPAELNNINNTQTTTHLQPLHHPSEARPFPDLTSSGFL

Assay [6] in a line: ATG_AP_1_CIS: Attagene CIS-FACTORIAL HepG2 Assay for human Activator Protein 1 (AP-1) (AID 2282931). As to conditions: HepG2 Attagene cis-factorial AP-1 reporter mRNA; actives raise or lower the signal. The gist of the method:
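After 24 h incubation with test chemical, RNA from transfected HepG2 cells was reverse-transcribed, amplified, fluorescently labelled and digested before capillary electrophoresis. Reporters were driven by cis-regulatory promoters; activity fitted bidirectionally versus DMSO.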

The nature of assay [7]: ATG_AP_2_CIS: Attagene CIS-FACTORIAL HepG2 Assay for human Activator Protein 2 (AP-2) (AID 2282932). To be noted: HepG2 AP-2 cis-reporter, Attagene transcription factor profiling; actives raise or lower the signal. In short, it runs like this:
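HepG2 cells transiently transfected with cis-element reporter units and exposed for 24 h. Reporter mRNA measured by RT-PCR, FAM labelling, HpaI digestion and capillary electrophoresis. Changes in either direction fitted relative to DMSO.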

Assay [8] can be described thus: ATG_BRE_CIS: Attagene CIS-FACTORIAL HepG2 Assay for human Bone Morphogenetic Protein (BMP) Response Element (BRE) (AID 2282933). To be noted: HepG2 BMP response element reporter, Attagene transcription factor profiling; actives raise or lower the signal. In short, it runs like this: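 Endogenous transcription factor activity at a BMP response element was monitored in transfected HepG2 cells 24 h after dosing. Fluorescent RT-PCR products were resolved by capillary electrophoresis, and activity was fitted in both directions versus DMSO.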

For assay [9], the target named is Retinoic acid receptor alpha (Homo sapiens) (UniProt P10276). Description: ATG_DR5_RAR_CIS: Attagene CIS-FACTORIAL HepG2 Assay for human Retinoic Acid Receptor Alpha (RARE), DR5 submotif (AID 2282934). As to conditions: HepG2 Attagene cis-factorial RARE DR5 reporter, mRNA; actives raise or lower the signal. The gist of the method:
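HepG2 cells transiently transfected with multiplexed reporter units; DR5 cis-element drives reporter through endogenous transcription factors. After 24 h dosing, reporter mRNA quantified by RT-PCR, fluorescent labeling, HpaI digestion and capillary electrophoresis; bidirectional fitting versus DMSO.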

The target in assay [10] is Transcription factor E2F1 (Homo sapiens) (UniProt Q01094). Description: ATG_E2F_CIS: Attagene CIS-FACTORIAL HepG2 Assay for human E2F Transcription Factor 1 (AID 2282935). To be noted: HepG2 Attagene cis-reporter, E2F reporter RNA transcripts; actives raise or lower the signal. The gist of the method:
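Endogenous E2F1 activity read through cis-promoter reporter units transfected into HepG2. After 24 h compound treatment, reporter mRNA measured by RT-PCR, HpaI digestion and capillary electrophoresis. Bidirectional fit versus DMSO.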

Assay [11] can be described thus: ATG_E_Box_CIS: Attagene CIS-FACTORIAL HepG2 Assay for human Enhancer Box (E-box) (AID 2282936). As to conditions: HepG2 E-box cis-reporter transcription, actives raise or lower the signal. In short, it runs like this: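 HepG2 cells transiently transfected with multiplexed cis-element reporter units, dosed 24 h; reporter mRNA quantified by RT-PCR, 6-FAM labelling, HpaI digestion and capillary electrophoresis. E-box (USF1) signal fitted bidirectionally vs DMSO.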

Assay [12] in a line: ATG_M_61_CIS: Attagene CIS-FACTORIAL HepG2 Assay for M61 Transcription Factor (Internal Marker) (AID 2282937). As to conditions: HepG2 Attagene CIS-FACTORIAL M61 internal marker reporter; actives raise or lower the signal. In short, it runs like this:
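Using transiently transfected HepG2 liver cells, reporter transcript levels were assessed 24 h post-dosing by RT-PCR and capillary electrophoresis. Changes in either direction were fitted relative to DMSO controls.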

Assay [13] is described as follows: ATG_EGR_CIS: Attagene CIS-FACTORIAL HepG2 Assay for human Early Growth Response 1 (EGR1) (AID 2282938). To be noted: HepG2 Attagene CIS-FACTORIAL EGR reporter mRNA; actives raise or lower the signal. In short, it runs like this:
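Fluorescent capillary-electrophoresis signal of reporter cDNA fragments serves as read-out. HepG2 cells bear transiently transfected cis-promoter reporter units and are exposed 24 h; gain- or loss-of-signal is fitted against DMSO.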

A short description of assay [14]: ATG_M_19_CIS: Attagene CIS-FACTORIAL HepG2 Assay for M19 Transcription Factor (Internal Marker) (AID 2282939). As to conditions: HepG2 Attagene CIS-FACTORIAL M19 internal marker reporter; actives raise or lower the signal. The gist of the method:
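Background-control endpoint from a multiplexed HepG2 reporter panel. Cells carrying cis-regulated reporter constructs are treated 24 h, then reporter transcripts are amplified, fluorescently labelled and sized by capillary electrophoresis. DMSO defines baseline.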

The nature of assay [15]: ATG_ERE_CIS: Attagene CIS-FACTORIAL HepG2 Assay for Estrogen Response Element (ERE) (AID 2282940). As to conditions: HepG2 ERE cis-reporter, Attagene RNA transcript; actives raise or lower the signal. The gist of the method: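 Cells used were human hepatoma HepG2, transfected with multiple reporter transcription units under cis-regulatory promoters. Reporter mRNA, read 24 h post-dosing via fluorescent RT-PCR products on capillary electrophoresis, was fitted bidirectionally relative to DMSO.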

Assay [16] can be described thus: ATG_Ets_CIS: Attagene CIS-FACTORIAL HepG2 Assay for human Erythroblast Transformation Specific (ETS) (AID 2282941). To be noted: HepG2 ETS cis-reporter transcription, actives raise or lower the signal. The gist of the method:
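Steps: transfect HepG2 with multiple reporter units; treat compound 24 h; isolate RNA, DNase-treat, reverse-transcribe; PCR-amplify, label with 6-FAM, digest with HpaI; separate by capillary electrophoresis. Activity fitted both directions versus DMSO.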

The target of assay [17] is Hepatocyte nuclear factor 3-beta (Homo sapiens) (UniProt Q9Y261). Nature of the assay: ATG_FoxA2_CIS: Attagene CIS-FACTORIAL HepG2 Assay for human Forkhead box A2 (FOXA2) (AID 2282942). To be noted: HepG2 cis-reporter transcription factor activity, 24 h; actives raise or lower the signal. The gist of the method:
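Fluorescence signal of reporter cDNA fragments, separated by capillary electrophoresis, reflects endogenous transcription factor activity in transfected HepG2 after 24 h. Both increases and decreases fitted against DMSO.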

Assay [18] can be described thus: ATG_FoxO_CIS: Attagene CIS-FACTORIAL HepG2 Assay for human Forkhead box O (FoxO) (AID 2282943). As to conditions: HepG2 Attagene cis-reporter, FoxO element, mRNA; actives raise or lower the signal. The gist of the method: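 HepG2 cells transiently transfected with cis-element-driven reporter units report endogenous FoxO activity. After 24 h chemical exposure, reporter mRNA quantified by RT-PCR, fluorescent labeling, HpaI digestion and capillary electrophoresis; bidirectional fit versus DMSO.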

Assay [19] can be described thus: ATG_GATA_CIS: Attagene CIS-FACTORIAL HepG2 Assay for human GATA Binding Protein (AID 2282944). To be noted: HepG2 GATA cis-element reporter, Attagene multiplex mRNA; actives raise or lower the signal. In short, it runs like this: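 Endogenous transcription factor activity was captured through cis-promoter-driven reporters in transfected HepG2 cells. After 24 h exposure, reporter transcripts were quantified by RT-PCR with fluorescent capillary electrophoresis, and responses fitted both directions against DMSO.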

Assay [20] can be described thus: ATG_GLI_CIS: Attagene CIS-FACTORIAL HepG2 Assay for human Zinc Finger Protein GLI1 (AID 2282945). To be noted: HepG2, Attagene cis-factorial reporter mRNA, GLI element; actives raise or lower the signal. The gist of the method:
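Transiently transfected HepG2 cells report endogenous transcription factor activity via cis-element-driven reporter units. After 24 h compound exposure, reporter mRNA was measured by RT-PCR with capillary electrophoresis; bidirectional fitting against DMSO baseline.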

Sequence of CCAAT/enhancer-binding protein beta (Homo sapiens) (P17676 whole entry, looked up): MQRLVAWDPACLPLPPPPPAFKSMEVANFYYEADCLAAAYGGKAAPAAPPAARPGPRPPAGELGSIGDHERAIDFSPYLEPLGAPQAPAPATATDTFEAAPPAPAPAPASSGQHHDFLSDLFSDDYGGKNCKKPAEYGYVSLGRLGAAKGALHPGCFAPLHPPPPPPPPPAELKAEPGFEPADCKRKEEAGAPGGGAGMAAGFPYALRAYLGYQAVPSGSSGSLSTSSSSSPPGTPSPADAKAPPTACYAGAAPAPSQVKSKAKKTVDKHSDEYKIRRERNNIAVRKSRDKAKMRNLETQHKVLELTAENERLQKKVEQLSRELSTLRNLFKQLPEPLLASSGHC
Sequence of Hepatocyte nuclear factor 3-beta (Homo sapiens) (Q9Y261 whole entry, looked up, the tested form may be a part): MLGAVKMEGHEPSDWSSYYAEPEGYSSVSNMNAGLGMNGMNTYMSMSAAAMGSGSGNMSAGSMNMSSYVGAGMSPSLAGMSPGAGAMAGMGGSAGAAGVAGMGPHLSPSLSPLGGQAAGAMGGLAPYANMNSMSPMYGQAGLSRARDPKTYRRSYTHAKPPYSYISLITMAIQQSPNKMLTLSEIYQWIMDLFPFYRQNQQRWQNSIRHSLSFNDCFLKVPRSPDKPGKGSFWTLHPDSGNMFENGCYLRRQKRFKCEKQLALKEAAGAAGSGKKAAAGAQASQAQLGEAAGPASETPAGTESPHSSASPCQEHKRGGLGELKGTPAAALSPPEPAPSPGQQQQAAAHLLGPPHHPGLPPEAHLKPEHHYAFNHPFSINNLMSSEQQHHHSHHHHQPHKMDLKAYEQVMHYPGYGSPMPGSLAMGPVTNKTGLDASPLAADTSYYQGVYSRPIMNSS
Sequence of Transcription factor E2F1 (Homo sapiens) (Q01094 whole entry, looked up): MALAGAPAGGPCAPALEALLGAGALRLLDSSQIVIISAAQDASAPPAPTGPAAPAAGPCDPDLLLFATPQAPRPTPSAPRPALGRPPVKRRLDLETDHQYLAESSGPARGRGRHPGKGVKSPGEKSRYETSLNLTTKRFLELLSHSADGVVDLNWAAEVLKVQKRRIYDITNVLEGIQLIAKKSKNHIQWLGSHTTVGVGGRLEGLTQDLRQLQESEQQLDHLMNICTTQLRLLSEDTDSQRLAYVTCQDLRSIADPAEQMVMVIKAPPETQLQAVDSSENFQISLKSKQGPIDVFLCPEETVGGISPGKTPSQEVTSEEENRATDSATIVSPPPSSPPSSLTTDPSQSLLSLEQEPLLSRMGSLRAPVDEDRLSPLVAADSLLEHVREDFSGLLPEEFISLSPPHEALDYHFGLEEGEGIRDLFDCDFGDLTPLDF
Sequence of Retinoic acid receptor alpha (Homo sapiens) (P10276 whole entry, looked up): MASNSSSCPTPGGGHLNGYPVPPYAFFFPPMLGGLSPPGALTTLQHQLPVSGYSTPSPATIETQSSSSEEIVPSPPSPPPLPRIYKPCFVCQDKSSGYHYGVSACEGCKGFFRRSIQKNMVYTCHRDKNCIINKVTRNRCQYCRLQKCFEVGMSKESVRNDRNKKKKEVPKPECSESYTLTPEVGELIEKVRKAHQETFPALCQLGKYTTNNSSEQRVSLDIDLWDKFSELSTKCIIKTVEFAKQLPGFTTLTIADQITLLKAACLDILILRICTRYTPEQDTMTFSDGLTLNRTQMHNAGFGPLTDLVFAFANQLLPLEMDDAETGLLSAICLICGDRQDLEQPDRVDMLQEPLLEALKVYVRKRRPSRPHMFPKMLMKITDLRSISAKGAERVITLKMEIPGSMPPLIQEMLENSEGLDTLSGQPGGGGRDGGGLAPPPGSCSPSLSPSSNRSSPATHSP

As to `OC[C@H]1O[C@@H](Oc2ccc(O)cc2)[C@H](O)[C@@H](O)[C@@H]1O`, the compound was called inactive in [1], in assay [2], in assay [3], in assay [4], in assay [5] and in assay [6]. Further, the compound was classed as inactive in assay [7], in [8], in assay [9], in assay [10], in [11] and in assay [12]. The compound was called inactive in assay [13], in assay [14], in assay [15], in [16], in [17] and in assay [18]. The result in assay [19] and in [20] was inactive.

Take `CC(C)(C)c1ccc(C(=O)O)cc1`: the result in assay [1], in assay [2], in assay [3], in [4], in assay [5] and in assay [6] was inactive. The compound was classed as inactive in [7], in assay [8], in [9], in assay [10], in [11] and in assay [12]. Also, the compound was classed as inactive in assay [13], in [14], in assay [16], in [17], in [18] and in assay [19]. Besides, the compound was called inactive in [20].

For the compound `CS(C)=O`, the result in [1], in assay [2], in assay [3], in [4], in assay [5] and in [6] was inactive. The call in [7], in assay [8], in assay [9], in assay [10], in [11] and in assay [12] was inactive. Moreover, the result in [13], in assay [14], in [16], in [17], in [18] and in assay [19] was inactive. For the same compound, in assay [20], the result was inactive.

For orientation: AC50 means the midpoint of the concentration-response curve, whichever way the signal moves. As to `CC(C)(C)OC(=O)c1ccc(O)cc1`, the result in assay [1], in assay [2], in [3], in [4], in [5] and in assay [7] was inactive. In addition, the compound was called inactive in assay [8], in assay [9], in [10], in assay [11], in [12] and in assay [13]. Moreover, the outcome in [14], in [16], in assay [17], in assay [18], in [19] and in [20] was inactive. Also, the half-maximal activity concentration (AC50) in assay [6] is 70.1 µM (active).

Turning to `C=C(C#N)C(=O)OCC`, the compound was called inactive in assay [1], in assay [3], in assay [5], in assay [6], in assay [7] and in assay [8]. In addition, the compound was classed as inactive in [9], in [10], in [11], in assay [12], in assay [13] and in [14]. In addition, the compound was classed as inactive in [16], in assay [17], in [18], in assay [19] and in assay [20]. Besides, the results for the AC50 in assay [2] and in assay [4] were 154 µM (active) and 158 µM (active), respectively.

As to `C/C=C(\C)C(=O)OCCc1ccccc1`, the result in assay [1], in [2], in [3], in [4], in [5] and in [6] was inactive. Also, the result in assay [7], in [8], in [9], in assay [10], in assay [11] and in assay [12] was inactive. For the same compound, the compound was called inactive in [13], in assay [14], in assay [16], in assay [17], in assay [18] and in assay [19]. The call in assay [20] was inactive.

For the compound `C=Cc1ccc(C)cc1`, the compound was called inactive in [1], in [2], in [3], in [4], in [5] and in assay [6]. The outcome in [7], in assay [8], in [9], in [10], in assay [11] and in assay [12] was inactive. The compound was called inactive in [13], in assay [14], in assay [16], in assay [17], in assay [18] and in [19]. For the same compound, in [20], the outcome was inactive.
